# Source: PubChem BioAssay AID743358 (Broad Institute, 2014)
# The source made the active and inactive calls.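 Rule for the calls: active = ATP signal drop in HepG2 cells with fitted half-maximal concentration at most twice the top tested dose; inconclusive = flat curve losing 30 to 70% signal, or poor fit; inactive = the rest.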
# Experiment: HepG2 cell cytotoxicity, dose response, cytotoxicity control, luminescence, dry powder, set 9 (AID 743358)
# Conditions: HepG2 viability, ATP luminescence, 72 h; series mostly up to 26 µM; activity change, negative = cytotoxicity: at the top concentration
row,Structure (SMILES),"activity change, negative = cytotoxicity"
1,CCCCCCCC(=O)N1CC[C@@H]2[C@@H](CO)N(C)c3ccc(-c4cccc(F)c4)cc3[C@@H]21,-3.77% (inactive)
2,CN1c2ccc(-c3ccc(F)cc3)cc2[C@H]2[C@H](CCN2C(=O)Cc2ccccn2)[C@H]1CO,11.1% (inactive)
3,CCCNC(=O)N1CC[C@@H]2[C@@H](CO)N(C)c3ccc(-c4ccc(F)cc4)cc3[C@@H]21,5.94% (inactive)
4,CC(=O)c1ccc(N2CCN(C(=O)c3ccccc3F)CC2)cc1,-2.66% (inactive)
5,CN1c2ccc(-c3ccc(F)cc3)cc2[C@H]2[C@H](CCN2C(=O)Nc2ccc(F)cc2)[C@H]1CO,0.957% (inactive)
6,COc1ccccc1NC(=O)N1CC[C@@H]2[C@@H](CO)N(C)c3ccc(-c4ccc(F)cc4)cc3[C@@H]21,-3.19% (inactive)
7,CC(=O)c1ccc(NCCNC(=O)c2ccc3c(c2)OCO3)cc1,12.5% (inactive)
8,COc1ccccc1NC(=O)N1CC[C@@H]2[C@@H](CO)N(C)c3ccc(-c4cccc(F)c4)cc3[C@@H]21,19.8% [at 12 µM] (inactive)
9,COC(=O)c1ccc(N2CCN(C(=O)c3ccc4c(c3)OCO4)CC2)cc1,-9.05% (inactive)
10,CC(=O)c1ccc(N2CCN(C(=O)c3ccc4c(c3)OCO4)[C@H](C)C2)cc1,0.077% (inactive)
11,CN(C)C(=O)c1ccc(N2CCN(C(=O)c3ccc4c(c3)OCO4)CC2)cc1,-0.61% (inactive)
12,CN1c2ccc(-c3cccc(F)c3)cc2[C@@H]2[C@@H](CCN2C(=O)c2ccc3c(c2)OCO3)[C@@H]1CO,-6.13% (inactive)
13,CN1c2ccc(-c3ccc(F)cc3)cc2[C@H]2[C@H](CCN2C(=O)Nc2cc(F)ccc2F)[C@H]1CO,-1.9% [at 23.5 µM] (inactive)
14,CNC(=O)c1ccc(N2CCN(C(=O)c3ccc4c(c3)OCO4)CC2)cc1,-4.16% (inactive)
15,CCC(=O)N1CC[C@@H]2[C@@H](CO)N(C)c3ccc(-c4ccc(F)cc4)cc3[C@@H]21,12.3% [at 23.5 µM] (inactive)
16,CN1c2ccc(-c3cccc(F)c3)cc2[C@H]2[C@H](CCN2C(=O)CCCCCCN)[C@H]1CO,-2.25% (inactive)

row,Structure (SMILES),"activity change, negative = cytotoxicity"
1,CNS(=O)(=O)c1ccc(N2CCN(C(=O)c3ccc4c(c3)OCO4)CC2)cc1,8.97% (inactive)
2,COc1ccc(NC(=O)N2CC[C@@H]3[C@@H](CO)N(C)c4ccc(-c5cccc(F)c5)cc4[C@@H]32)cc1,-6.83% (inactive)
3,CC(=O)c1ccc(N2CC3(CN(C(=O)c4ccc5c(c4)OCO5)C3)C2)cc1,2.7% (inactive)
4,COCC(=O)N1CC[C@@H]2[C@@H](CO)N(C)c3ccc(-c4cccc(F)c4)cc3[C@@H]21,3.43% (inactive)
5,CC(=O)c1ccc(N2CCN(C(=O)c3ccc4c(c3)OCO4)CC2)cc1,-1.15% (inactive)
6,CN1c2ccc(-c3cccc(F)c3)cc2[C@H]2[C@H](CCN2C(=O)Cc2ccccc2)[C@H]1CO,-1.4% [at 23.5 µM] (inactive)
7,CC(C)NC(=O)N1CC[C@@H]2[C@@H](CO)N(C)c3ccc(-c4ccc(F)cc4)cc3[C@@H]21,3.41% (inactive)
8,CN1c2ccc(-c3cccc(F)c3)cc2[C@H]2[C@H](CCN2C(=O)CCCCCCC(=O)O)[C@H]1CO,22% (inactive)
9,CN1c2ccc(-c3cccc(F)c3)cc2[C@H]2[C@H](CCN2C(=O)Cc2cccnc2)[C@H]1CO,2.12% (inactive)
10,COc1ccccc1C(=O)N1CCN(c2ccc(C(C)=O)cc2)CC1,-1.61% (inactive)
11,CC(=O)c1ccc(N2CCN(C(=O)c3ccccc3Cl)CC2)cc1,-4.95% (inactive)
12,CN1c2ccc(-c3ccc(F)cc3)cc2[C@H]2[C@H](CCN2C(=O)Cc2cccnc2)[C@H]1CO,-3.17% [at 23.5 µM] (inactive)
13,COc1ccc(NC(=O)N2CC[C@@H]3[C@@H](CO)N(C)c4ccc(-c5ccc(F)cc5)cc4[C@@H]32)cc1,-3.27% (inactive)
14,CN1c2ccc(-c3cccc(F)c3)cc2[C@H]2[C@H](CCN2C(=O)c2ccc3c(c2)OCO3)[C@@H]1CO,-0.839% (inactive)
15,CN1c2ccc(-c3cccc(F)c3)cc2[C@@H]2[C@@H](CCN2C(=O)c2ccc3c(c2)OCO3)[C@H]1CO,3.64% (inactive)
